Shown are actives, neighbours in structure and some others; about 7.3% of the full set was active somewhere.
Rab9 prom act: activates the Rab9 promoter; Huh7 Rab9 promoter-luciferase reporter, luminescence, 24 h; Potency, µM (top dose mostly 9.22 µM), inactives show at the highest dose activation, negative = inhibition, hits mostly activators; 2.8% of 320,000 active; also: % of control where 0% means no effect; nearly all actives have a fitted effect of over 60% in size
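Huh7 cells stably carrying Rab9 promoter–luciferase reporter, plated 1500 cells/well, compound added after 2 h and incubated 24 h at 37 °C; luciferase luminescence then read after 10 min with detection reagent.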
NPC1 promoter act: activators of NPC1 promoter; Huh7 NPC1 promoter luciferase reporter, 24 h; Potency, µM (series often up to 9.22 µM), inactives show at the highest dose activation, actives largely listed as activators; 2.4% of 320,000 active; AID 485313; also: % of control where 0% means no effect; nearly all actives have a fitted effect of over 60% in size
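Readout is luciferase luminescence, reflecting NPC1 promoter activation in stably transfected Huh7 cells after 24 h compound exposure at 37 °C in reduced-serum medium with 10% FBS.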
KinaseGlo FLuc: blocks Kinase-Glo luciferase, a counter-screen artifact; Kinase-Glo luciferase, ATP luminescence, 8 min; Potency, µM (series often up to 38.3 µM), for the others: top-dose activity change, negative = inhibition, most hits filed as inhibitors; AID 1379; Q27757; 0.28% of 200,000 active; also: % is scaled to controls: 0 for no effect and ±100 for the full control effect; nearly all actives have a fitted effect of over 60% in size
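Luminescence was the read-out, taken after 8-minute incubation at ambient temperature. Luciferase turned over luciferin with 10 uM ATP in imidazole pH 7.2 buffer containing KCl, MgCl2, Tween 20 and BSA.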
SMN2 splice up: enhancers of SMN2 splice variant expression | HEK293 SMN2-luciferase splicing reporter, luminescence, 30-36 h | Potency, µM (top dose mostly 46.1 µM), without a hit: at the highest dose activity change, positive = activation, hits mostly activators | 2.8% of 210,000 active; also: % of control where 0% means no effect; nearly all actives have a fitted effect of over 55% in size
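qHTS luciferase splicing reporter: luminescence rises when SMN2 exon 7 is included in transfected HEK293 cells. Compound exposure lasted 30-36 h at 37C, with 4.5 mM final sodium butyrate as control, followed by a ONE-Glo read.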
FLuc counter: inhibits or activates purified firefly luciferase, miR-21 counter-screen; P08659; purified FLuc, Km substrates, luminescence inhibition; Potency, µM (doses to about 57.5 µM), for inactives: top-dose activity change, negative = inhibition, hits mostly inhibitors; 6.9% of 360,000 active; AID 588342;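 also: plate controls were vehicle for no effect and reference inhibitor for full effect; nearly all actives have a fitted effect of over 55% in size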
Target sequence (P08659 whole entry, looked up): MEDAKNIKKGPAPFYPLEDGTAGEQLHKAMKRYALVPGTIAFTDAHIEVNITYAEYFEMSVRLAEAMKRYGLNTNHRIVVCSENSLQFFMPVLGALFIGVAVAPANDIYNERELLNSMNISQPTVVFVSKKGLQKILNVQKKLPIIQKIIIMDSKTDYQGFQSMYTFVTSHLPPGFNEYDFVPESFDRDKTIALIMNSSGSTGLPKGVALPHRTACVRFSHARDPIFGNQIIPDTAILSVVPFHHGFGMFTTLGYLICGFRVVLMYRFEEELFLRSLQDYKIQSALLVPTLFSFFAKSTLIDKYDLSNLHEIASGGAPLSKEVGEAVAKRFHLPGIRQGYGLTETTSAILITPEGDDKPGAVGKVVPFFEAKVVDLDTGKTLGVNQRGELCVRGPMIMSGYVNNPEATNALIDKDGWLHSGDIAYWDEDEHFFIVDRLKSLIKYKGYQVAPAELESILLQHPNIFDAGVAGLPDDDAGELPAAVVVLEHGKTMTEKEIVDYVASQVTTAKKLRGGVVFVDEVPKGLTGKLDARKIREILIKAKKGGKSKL
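Purified P. pyralis luciferase (10nM final) with 10uM D-luciferin and 10uM ATP (Km levels) in 50mM Tris acetate pH 7.5, 10mM Mg acetate, 0.01% Tween-20, 0.05% BSA; qHTS 6-point titration, ~60 µM downward; luminescence read.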
ELG1 genotoxic: induces genotoxicity in HEK293T cells with luciferase-tagged ELG1 | HEK293T ELG1-luciferase reporter, luminescence, 16 h | 1.3% of 330,000 active | Potency, µM (series often up to 46 µM), inactives show at the top dose activity change, positive = activation, actives largely listed as activators; also: % of control where 0% means no effect; nearly all actives have a fitted effect of over 60% in size
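Screening used a luciferase reporter fused to human ELG1 in HEK293T cells. Luminescence was read on a CCD plate imager after 16 hr exposure and 30 min ONE-Glo incubation.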
* hit, by the source's call; ? = inconclusive; . = no result given; [ ] = dose if it differs, or a comment. Calls follow the shape of the dose curve; as a rule, active = well fitted curve in the direction sought with a large enough effect; inconclusive = small, poorly fitted or top-dose-only effect, or another doubt; inactive = no such curve, though single readings can be large; an effect the other way counts as inactive or inconclusive. Potency is read from the fitted curve at half-maximal effect.

SMILES	Rab9 prom act	NPC1 promoter act	KinaseGlo FLuc	SMN2 splice up	FLuc counter	ELG1 genotoxic
CCOc1ccc2nc(NC(=O)c3cccnc3)sc2c1	0.891µM*	1.58µM*	-13.4%	7.94µM*	1.51µM*	?
CCOc1ccc(-c2nc(CSCC(=O)N3CCN(c4cccc(OC)c4)CC3)c(C)o2)cc1	-8.1%	1.9%	3.7%	-97.2%	23.9µM*	-8.5%
COc1ccc(C(=O)O/N=C(\N)c2ccncc2)cc1OC	9.7%	-1.4%	-4.1%	17.1%	-12.3%	17.4%
CCn1c(SCC(=O)c2ccc(O)c(O)c2)nnc1-c1ccccc1	-7.9%	-1.8%	-1.3%	?	?	20.6µM*
O=S(=O)(NCC(c1ccco1)N1CCN(c2ccccc2)CC1)c1ccccc1 (configuration not stated)	.	.	.	.	-1.2%	.
Clc1ccc(-c2nsc(N3CCOCC3)n2)c(Cl)c1	1µM*	0.794µM*	.	.	4.26µM*	3.26µM*
Fc1ccc(/C=N/NC(=S)Nc2cccnc2)cc1	26.6%	16.1%	-9.5%	1.4%	?	23.1µM*
CC(=O)CCC(=O)N1CCCC(CNC(=O)c2ccc(-c3ccccc3)cc2)C1 (configuration not stated)	25.2%	16.8%	3.3%	.	10.7µM*	4.5%
COc1cc(S(=O)(=O)n2ccnc2C(C)C)ccc1Br	.	.	.	13.0%	-15.0%	.
CCn1c(SCC(N)=O)nnc1-c1ccco1	0.8%	8.4%	-2.3%	7.3%	1.5%	1.6%
COc1ccc(-n2nc3c(N4CCCC(C(=O)NCc5ccc(C)cc5)C4)nnc(C)c3c2C)cc1 (configuration not stated)	.	.	.	.	-8.8%	.
COc1ccc(C2CC(=O)c3ccccc3O2)cc1 (configuration not stated)	?	?	10.3%	-5.0%	15.1µM*	?
COc1ccc(NCc2nnc(SCC(=O)Nc3cc(C)cc(C)c3)o2)cc1	8.9%	2.4%	0.7%	-5.9%	?	3.2%
O=C1C(c2ccc(C(F)(F)F)cc2)=C(Nc2ccc(Cl)cc2)c2ccccc21	.	.	.	5.6%	1.7%	.
COc1ccc2nc(SCC(O)c3cccc(Br)c3)[nH]c2c1 (configuration not stated)	.	.	.	-7.9%	?	.
O=C(c1ccc2ccccc2c1)N1CCN(Cc2ccccc2)CC1	22.4%	?	.	.	21.3µM*	8.2%
COc1cccc(NC(=O)c2ccc(CN3CCc4ccccc4C3)cc2)c1	-21.0%	-8.4%	.	.	19µM*	15.4%
Cc1ccc(N=C/C(C(=O)C(F)(F)F)=C(\O)c2cccs2)cc1	1.78µM*	1.78µM*	-2.4%	?	13.5µM*	?
Cc1cc(=O)[nH]c(N/N=C/c2cn(CCC#N)nc2-c2ccccc2)n1	-1.0%	-1.0%	-2.8%	18.4%	19µM*	3.7%
COc1cccc(CNC(=O)Cc2c(C)c3c(cc(C)c4c(C)coc43)oc2=O)c1	.	.	.	0.2%	-2.6%	.
O=C(Nc1ccc(N=Nc2ccccc2)cc1)c1ccccc1Cl	2.51µM*	1.78µM*	4.2%	11.2µM*	3.79µM*	?
Cc1ccc(C(=O)CCC2CCCCC2=O)cc1 (configuration not stated)	?	?	-2.2%	-6.8%	13.5µM*	20.6µM*
Cc1ccc(NCC(=O)N/N=C\C(Br)=C\c2ccccc2)cc1	2.7%	-2.1%	1.8%	8.8%	6.8%	5.3%
O=C(NCCN1CCCCC1)c1ccc(Cn2c(SCc3ccccc3)nc3cccnc32)cc1	.	.	.	4.2%	12µM*	.
Cc1ccc(C(=O)CSc2nc3ccccc3o2)cc1	?	21.9%	-2.8%	-28.8%	13.5µM*	20.0%
SMILES	Rab9 prom act	NPC1 promoter act	KinaseGlo FLuc	SMN2 splice up	FLuc counter	ELG1 genotoxic
N#Cc1nc(-c2ccc(F)cc2)oc1NCc1ccco1	14.6%	11.7%	.	.	?	5.4%
COC(=O)c1ccc(CSc2c(C(C)C)cnc3c2c(=O)n(C)c(=O)n3C)cc1	.	.	.	.	3.7%	.
CCCCNC(=O)CCCN1C(=O)CCn2nc(-c3cccn3C)cc21	.	.	.	.	-0.6%	.
COC(=O)c1cc(=O)nc2sc(-c3ccccc3)nn12	-1.9%	-4.2%	0.1%	3.9%	-0.6%	-1.1%
CC(=O)c1ccc(NC(=O)c2cc(-c3ccc4c(c3)OCO4)on2)cc1	.	.	.	6.0%	-1.7%	.
Cc1cc(C)n(-c2nc(C(=O)O)cs2)n1	-1.9%	-3.3%	-1.4%	9.1%	-15.0%	2.1%
O=[N+]([O-])c1nn(-c2ccc3c(c2)OCCO3)n(O)c1=NCCC1=CCCCC1	3.55µM*	?	0.1%	?	?	?
Cc1ccc2nc(NC(=O)c3ccc(NS(=O)(=O)c4cccs4)cc3)sc2c1	15.9%	15.4%	2.0%	-7.7%	12µM*	9.2%
O=C(Nc1nc2ccccc2[nH]1)c1ccc([N+](=O)[O-])cc1	0.562µM*	1µM*	-21.5%	2.51µM*	?	?
Cc1ccc(Nc2nnc(SCC(=O)c3c(N)n(C4CC4)c(=O)[nH]c3=O)s2)cc1C	2.4%	12.3%	.	.	0.757µM*	-1.3%
O=C(O)c1cccc(CSc2nnc(Cc3ccccc3)o2)c1	?	27.9%	1.7%	15.8µM*	19µM*	?
FC(F)(F)c1nc2ccccc2nc1N/N=C\c1ccccc1	6.9%	0.1%	-5.1%	-17.8%	15.1µM*	1.0%
COc1ccc(-c2nn(-c3ccccc3)cc2C(=O)Nc2ccccc2OC)cc1	.	.	.	-10.4%	-0.3%	.
Cc1ccc2nc(Cl)c(/C=C/C(=O)c3ccco3)cc2c1	3.55µM*	?	.	.	-22.8%	16.2%
O=C(CCC(=O)Nc1ccc(F)cc1)N/N=C/c1ccc(F)cc1	0.2%	-1.7%	.	.	-0.8%	2.6%
COc1ccc(-c2noc(C3CC(=O)N(c4ccc(C)c(F)c4)C3)n2)c(OC)c1 (configuration not stated)	.	.	.	.	4.1%	.
O=c1[nH]c(=O)c2nc(-c3ccc(Cl)cc3)cnc2[nH]1	0.5%	-2.4%	-1.9%	-4.6%	16.9µM*	11.9%
CC(/C=N/NC(=O)c1cc(-c2ccc(C)s2)[nH]n1)=C\c1ccccc1	1.2%	-6.6%	1.2%	27.4%	?	4.3%
CC(C)OC(=O)c1cc2ccccc2oc1=O	0.0%	-1.7%	-7.5%	-1.4%	-8.8%	-0.3%
O=C(Nc1nc2ccccc2[nH]1)c1cccc([N+](=O)[O-])c1	1.41µM*	3.55µM*	-7.0%	11.2µM*	?	8.8%
O=C(NCC(c1ccco1)S(=O)(=O)c1cccs1)c1ccc(F)c(F)c1 (configuration not stated)	.	.	.	.	3.7%	.
CCOC(=O)c1sc(NC(=O)C(OC(C)=O)c2ccccc2)nc1C (configuration not stated)	4.6%	-3.4%	-2.0%	35.5µM*	0.2%	10.2%
